These results are taken from PubChem BioAssay.

The experiment is described as follows: blood-stage malaria parasite viability loss – strain 3D7, DAPI fluorescence, 100 nL, primary screen (AID 1184).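 Note: parasites grown inside human red blood cells in medium with human serum.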 As to conditions: P. falciparum 3D7 growth, 3 d, higher = more signal.
`Cc1ccc(S[C@]2(C(=O)NCC(F)(F)F)CC(=O)N(Cc3ccccc3Cl)[C@@H]2c2ccc(CO)cc2I)cc1` showed a z-score of 0.115. With `Cc1ccc(S[C@]2(C(=O)O)CC(=O)N(Cc3ccccc3)[C@@H]2c2ccc(CO)cc2I)cc1` the figure was -0.58; with `COC(=O)C1(C)C=C2C(=C(c3ccccc3)C(=O)C2C)CN1` (configuration not stated), -0.0619; with `CC(C)[Si]1(C(C)C)O[C@@H](c2ccccc2)c2cc(C3CC3)nc(-c3ccccc3)c21`, 0.0193.

Compound `CN1C(=O)C2C=CC(C(O)C(c3ccccc3)c3ccccc3)N(NC(=O)OC(C)(C)C)C2C1=O` (configuration not stated) showed a z-score of 0.617. Turning to `COC(=O)[C@@H]1N=C(c2ccc(OCCCO)cc2)O[C@@H]1c1ccccc1N=[N+]=[N-]`, the z-score is -1.43. As for `C=C(/C(=C/C[C@H](OC(C)=O)c1ccc(OCCO)cc1)c1cnc2ccccc2c1)C(C)C`, the figure is -2.99; as for `COCCCNC(=O)[C@@]1(CCS(=O)(=O)c2ccccc2)N=C(c2ccc(OCCCO)cc2)O[C@H]1c1ccccc1`, -1.62; as for `CC(C)NC(=O)[C@@]1(c2ccc([N+](=O)[O-])cc2)CC(=O)N(CC23CC4CC(CC(C4)C2)C3)[C@@H]1c1ccc(CO)cc1I`, -0.705. With `CCCCCN1CC=CC23O[C@@H]4C=CCOC(=O)[C@@H]4[C@H]2C(=O)N(C(CO)C(C)C)[C@@H]3C1=O` (some centres not stated) the figure was -0.303. With `COc1ccc([Si](C)(C)[C@@H]2[C@@H](CCO)O[C@]3(C(=O)N(Cc4ccc(NC(C)=O)cc4)c4ccccc43)[C@H]2C)cc1` the figure was -2.92; with `O[C@@H](Cc1ccccc1)[C@H]1C2C=CCCC(c3ccccc3)=C2CN1Cc1cccc(Cl)c1` (some centres not stated), 0.514; with `CN1C(=O)[C@@]2(CCC(=O)OC(C)(C)C)N=C(c3ccc(OCCCO)cc3)O[C@H]2c2ccccc21`, -2.1. Compound `O=C1NC(=O)C2C1C=CC(C(O)Cc1ccccc1)N2Nc1ccccn1` (configuration not stated) registered a z-score of 0.396. Take `CO[C@H]1O[C@H](CO)[C@@H](OC(=O)Nc2ccc3c(c2)OCO3)[C@H](OC(=O)Nc2ccccc2-c2ccccc2)[C@@H]1OC(=O)Nc1ccccc1-c1ccccc1`: the z-score is -2.6.

As to `CC(C)c1ccc(NN2C(C(O)c3ccc4c(c3)OCO4)C=CC3C(=O)N(c4ccccc4)C(=O)C32)cc1` (configuration not stated), the z-score was -0.121. With `COC(=O)[C@H]1COC(c2ccc(OCCCO)cc2)=N1` the figure was -0.264.

As to `C[N+](C)(C)CCCCCCNC(=O)[C@@H]1C[C@@H]2C(=O)N3CCC[C@H]3C(=O)N2[C@@H]1c1cccc(OCCO)c1`, the z-score was -0.204. As for `CS(=O)(=O)CCOC(=O)C1=CC(CCCO)=CC(c2cccs2)N(Cc2cccc(OC(F)(F)F)c2)C=C1C(=O)OCCS(C)(=O)=O` (configuration not stated), the figure is -2.99.

For `C=CCN1C(=O)[C@]2(O[C@H](CCn3cc(CCO)nn3)[C@@H]([Si](C)(C)c3ccc(OC)cc3)[C@@H]2C)c2cc(N3CCOC3=O)ccc21`, the z-score is -2.7.

In turn, `CC(C)NC(=O)[C@@]1(C)c2ccccc2C(=O)N(Cc2cc(F)cc(C(F)(F)F)c2)[C@H]1c1ccc(CO)cc1` gave a z-score of 0.281. With `CO[C@H]1O[C@H](CO)[C@@H](OC(=O)Nc2ccc(C#N)cc2)[C@H](OC(=O)c2cc3ccccc3[nH]2)[C@H]1OC(=O)c1cc2ccccc2[nH]1` the figure was -1.96; with `COc1ccc([Si](C)(C)[C@@H]2[C@@H](CC(=O)N3CCC[C@H]3CO)O[C@]3(C(=O)N(Cc4cccc(N5CCC5=O)c4)c4ccccc43)[C@H]2C)cc1`, -0.744; with `CCCNC(=O)[C@@H]1c2ccccc2C(=O)N(Cc2ccccc2Cl)[C@H]1c1ccc(CO)cc1`, -0.994. As for `C=C(/C(=C/C[C@@H](OC(=O)c1ccncc1)c1ccc(OCCO)cc1)c1cnc2ccccc2c1)C(C)C`, the figure is -2.84; as for `O=C1C[C@]2(c3ccc([N+](=O)[O-])cc3)C(=O)N(CCN3CCOCC3)c3cc(CO)ccc3[C@H]2N1CC12CC3CC(CC(C3)C1)C2`, -0.226; as for `CN(C)CCCNC(=O)[C@@H]1c2ccccc2C(=O)N(Cc2cc(F)cc(C(F)(F)F)c2)[C@H]1c1ccc(CO)cc1`, -0.1.

For the compound `CN(C)CCCNC(=O)[C@@H]1c2ccccc2C(=O)N(Cc2ccccc2)[C@H]1c1ccc(CO)cc1`, the z-score worked out at 0.0535. As for `CN1C(=O)C2C=CC(C(O)c3ccc(Br)cc3)N(N(c3ccccc3)c3ccccc3)C2C1=O` (configuration not stated), the figure is -0.233; as for `COc1ccc(CCNC(=O)[C@@H]2c3ccccc3C(=O)N(c3ccc(C)cn3)[C@H]2c2ccc(CO)cc2)cc1`, -0.183. As for `CCOC(=O)C1=CCC(c2cc3ccccc3[nH]2)NC1` (configuration not stated), the figure is -0.501; as for `CC(C)N1CC=CC23O[C@@H]4C=CCCOC(=O)C4[C@H]2C(=O)N(CCCCCCO)[C@@H]3C1=O` (some centres not stated), 0.0012.
